{
  "source": "the supplement of paper PMC6555819",
  "data": [
    {"test_system": "PPARg:RXRa DBDmut IVT, anti-RXR (DBD mutation: RXRa K156A/R161A, NR concentration 270 nM, RXRa partner concentration 90 nM)", "assay": "PBM binding z-score (relative to random genomic background probes); higher = stronger binding; sequences stand for … in GC…GCGATTGACAGCGTAGAATGAAGG", "in_short": "(§1)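 Probes were double-stranded and carried 34-nt variable regions with direct-repeat seeds, single-nucleotide variants, half-site ablations and random human genomic background sequences, printed on custom Agilent 4×180K protein-binding microarrays. Arrays were incubated 1 h with ligand-free nuclear receptor dimers in PBS pH 7.4, 2% milk, 0.02% Triton X-100, 1 mM DTT, 0.2 mg/mL BSA and 0.4 mg/ml salmon testes DNA. Antibodies against each partner (one per run) detected binding, and scanned fluorescence was regression-normalized. Binding z-scores use the random background probes as reference.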", "values": [
      {"sequence": "TCAGACAGGTGAAGCTAACTCAGGTACGCAGTCG", "PBM binding z-score": 2.31},
      {"sequence": "TAGCCTTGGTCATGCGGGCCAGTATAGTGTCGGC", "PBM binding z-score": -0.432},
      {"sequence": "GTACCAAGGTGAATAGGTCGTTAATGAGTAGGCG", "PBM binding z-score": 1.75},
      {"sequence": "GCTTGTAGATCAACGTTAAGAAAGACTAAGCTAA", "PBM binding z-score": 1.51},
      {"sequence": "TCTTGTAGATCAAAGGGTAAGAAAGCCGAAGCCT", "PBM binding z-score": 1.69},
      {"sequence": "GCTGATAGGTCAACTGATGGTCAGCTAAAGCTCG", "PBM binding z-score": 3.71},
      {"sequence": "CATACAGGGTCAGCTAGGGCAGAGTAGGGACGGC", "PBM binding z-score": 1.09},
      {"sequence": "AGTCAAAGTTCAGGACGATGTAACGTAAAGCACG", "PBM binding z-score": -0.314},
      {"sequence": "TCTAGTTGGTCACGGTGGTCACACACGACGGGTA", "PBM binding z-score": 2.21},
      {"sequence": "CCGACTGGGGCAAGGTTGCCATAACGCACAGCCA", "PBM binding z-score": 2.66},
      {"sequence": "CCTAGCGGGCCAGGGTCACTCAAGCATTTCGCTT", "PBM binding z-score": -0.418},
      {"sequence": "AGAATGAGGTTGTACGTAGATCAGGGAAGAAAGT", "PBM binding z-score": -0.0167},
      {"sequence": "AGAATGAGGTTATACGTACATCAGGGAAGAAAGT", "PBM binding z-score": 2.47},
      {"sequence": "TGGAGTAGGTTAGGGGCATTCAGAATGGCGTCGA", "PBM binding z-score": 2.77},
      {"sequence": "CCTACTGGGCCATTCAGAGGCCATTGATCATATG", "PBM binding z-score": 4.1},
      {"sequence": "ATATGTAGGTTACGGGTCATTCAGGTTGGTTCGC", "PBM binding z-score": 7.79},
      {"sequence": "TCGAGTAGGTTAGGGGTATTCAGAATGGCGTCGA", "PBM binding z-score": 2.5},
      {"sequence": "CCTAGTTCGTCAAGGTCACACACGCTATAGGTAC", "PBM binding z-score": 1.21},
      {"sequence": "TCTTTTAGTTGATTAGGGCAACCGAAACAGCGGA", "PBM binding z-score": 2.25},
      {"sequence": "GCTAGCAGGGCATTTGGGTCACTCAATGACGGGC", "PBM binding z-score": 2.42},
      {"sequence": "TGAATGAGGTTATAAGATCGGGGAACGTTGCAAA", "PBM binding z-score": 1.5},
      {"sequence": "CGTCCCAGGTCAGAGAGGTCAGTGAATGCCGAGT", "PBM binding z-score": 1.78},
      {"sequence": "CAAACTAGGGCAAAGGTCAAAGTCGAGCCAACCA", "PBM binding z-score": 7.98},
      {"sequence": "CGAACTAGGTCATTGACGGGACAGTGAATAGTAA", "PBM binding z-score": 8.12},
      {"sequence": "TCTTGTAGATCAACAGGCGGTTAAGAAAGATCGA", "PBM binding z-score": 1.91},
      {"sequence": "ACTATTAGGTGACTTAGGGCAACCGATACGACGC", "PBM binding z-score": 4.96},
      {"sequence": "TCTGCTACGTCAGTTGGTCAGCTAACGAGCTGCC", "PBM binding z-score": 0.19},
      {"sequence": "CTCGAAAGGTCGTGCTCAAGTGAGTATACCAAAC", "PBM binding z-score": 0.992},
      {"sequence": "TAGCCTAGGTCATTCAGGGGCCAGGATAGAAAGC", "PBM binding z-score": 1.12},
      {"sequence": "CCTCGGAGGACAACAGGAGGTGAGAGCTGCCAGA", "PBM binding z-score": 0.262},
      {"sequence": "ACAGACAGGTGAGTGAAGGTAATTCAGCTGGACG", "PBM binding z-score": 0.0687},
      {"sequence": "CTACCAAGGTGAACAAGCTCGTTGATTACTATTC", "PBM binding z-score": 2.56},
      {"sequence": "TAGCCTAGGTAATGCGGGCCAGTATAGTGTCGGC", "PBM binding z-score": 0.0726},
      {"sequence": "CCTCGGAGGACAAAAGGAGGTCAGAGCTGCCAGA", "PBM binding z-score": 0.965},
      {"sequence": "GCTTGTAGAGCAAGGTTAAGAAAGACTAAGCTAA", "PBM binding z-score": 2.64},
      {"sequence": "TCATATAGGTAAAAGGAGAAAGTCGGTGTGGTAA", "PBM binding z-score": 4.08},
      {"sequence": "TCTAGCAGGCCAGAGGTTCACTCAAGAGGTACGG", "PBM binding z-score": 0.614},
      {"sequence": "TCGAGTAGGTTCGGGGCATTCAGAATGGCGTCGA", "PBM binding z-score": 0.529},
      {"sequence": "TCTATTAGTTGATTAGGGCAACCTAAACAGCGGA", "PBM binding z-score": 1.94},
      {"sequence": "ATACCAAAGTGATCGTGAGGTCGTTGATACTAAC", "PBM binding z-score": -0.498}
    ]},
    {"test_system": "PPARg:RXRa IVT, anti-PPARg (NR concentration 270 nM, RXRa partner concentration 90 nM)", "assay": "PBM binding z-score (relative to random genomic background probes); higher = stronger binding; sequences stand for … in GC…GCGATTGACAGCGTAGAATGAAGG", "in_short": "as §1", "values": [
      {"sequence": "TCAGACAGGTGAAGCTAACTCAGGTACGCAGTCG", "PBM binding z-score": 0.713},
      {"sequence": "TAGCCTTGGTCATGCGGGCCAGTATAGTGTCGGC", "PBM binding z-score": 0.0959},
      {"sequence": "GTACCAAGGTGAATAGGTCGTTAATGAGTAGGCG", "PBM binding z-score": 2.66},
      {"sequence": "GCTTGTAGATCAACGTTAAGAAAGACTAAGCTAA", "PBM binding z-score": 0.269},
      {"sequence": "TCTTGTAGATCAAAGGGTAAGAAAGCCGAAGCCT", "PBM binding z-score": 1.86},
      {"sequence": "GCTGATAGGTCAACTGATGGTCAGCTAAAGCTCG", "PBM binding z-score": 3.35},
      {"sequence": "CATACAGGGTCAGCTAGGGCAGAGTAGGGACGGC", "PBM binding z-score": 2.7},
      {"sequence": "AGTCAAAGTTCAGGACGATGTAACGTAAAGCACG", "PBM binding z-score": 1.19},
      {"sequence": "TCTAGTTGGTCACGGTGGTCACACACGACGGGTA", "PBM binding z-score": 3.35},
      {"sequence": "CCGACTGGGGCAAGGTTGCCATAACGCACAGCCA", "PBM binding z-score": 2.53},
      {"sequence": "CCTAGCGGGCCAGGGTCACTCAAGCATTTCGCTT", "PBM binding z-score": 0.39},
      {"sequence": "AGAATGAGGTTGTACGTAGATCAGGGAAGAAAGT", "PBM binding z-score": 0.566},
      {"sequence": "AGAATGAGGTTATACGTACATCAGGGAAGAAAGT", "PBM binding z-score": 2.41},
      {"sequence": "TGGAGTAGGTTAGGGGCATTCAGAATGGCGTCGA", "PBM binding z-score": 3.44},
      {"sequence": "CCTACTGGGCCATTCAGAGGCCATTGATCATATG", "PBM binding z-score": 3.43},
      {"sequence": "ATATGTAGGTTACGGGTCATTCAGGTTGGTTCGC", "PBM binding z-score": 7.99},
      {"sequence": "TCGAGTAGGTTAGGGGTATTCAGAATGGCGTCGA", "PBM binding z-score": 2.26},
      {"sequence": "CCTAGTTCGTCAAGGTCACACACGCTATAGGTAC", "PBM binding z-score": 2.33},
      {"sequence": "TCTTTTAGTTGATTAGGGCAACCGAAACAGCGGA", "PBM binding z-score": 2.54},
      {"sequence": "GCTAGCAGGGCATTTGGGTCACTCAATGACGGGC", "PBM binding z-score": 3.14},
      {"sequence": "TGAATGAGGTTATAAGATCGGGGAACGTTGCAAA", "PBM binding z-score": 1.78},
      {"sequence": "CGTCCCAGGTCAGAGAGGTCAGTGAATGCCGAGT", "PBM binding z-score": 2.54},
      {"sequence": "CAAACTAGGGCAAAGGTCAAAGTCGAGCCAACCA", "PBM binding z-score": 8.53},
      {"sequence": "CGAACTAGGTCATTGACGGGACAGTGAATAGTAA", "PBM binding z-score": 8.13},
      {"sequence": "TCTTGTAGATCAACAGGCGGTTAAGAAAGATCGA", "PBM binding z-score": 0.45},
      {"sequence": "ACTATTAGGTGACTTAGGGCAACCGATACGACGC", "PBM binding z-score": 3.9},
      {"sequence": "TCTGCTACGTCAGTTGGTCAGCTAACGAGCTGCC", "PBM binding z-score": -0.135},
      {"sequence": "CTCGAAAGGTCGTGCTCAAGTGAGTATACCAAAC", "PBM binding z-score": 1.58},
      {"sequence": "TAGCCTAGGTCATTCAGGGGCCAGGATAGAAAGC", "PBM binding z-score": 2.85},
      {"sequence": "CCTCGGAGGACAACAGGAGGTGAGAGCTGCCAGA", "PBM binding z-score": 0.245},
      {"sequence": "ACAGACAGGTGAGTGAAGGTAATTCAGCTGGACG", "PBM binding z-score": 0.119},
      {"sequence": "CTACCAAGGTGAACAAGCTCGTTGATTACTATTC", "PBM binding z-score": 2.23},
      {"sequence": "TAGCCTAGGTAATGCGGGCCAGTATAGTGTCGGC", "PBM binding z-score": 0.795},
      {"sequence": "CCTCGGAGGACAAAAGGAGGTCAGAGCTGCCAGA", "PBM binding z-score": 1.96},
      {"sequence": "GCTTGTAGAGCAAGGTTAAGAAAGACTAAGCTAA", "PBM binding z-score": 1.72},
      {"sequence": "TCATATAGGTAAAAGGAGAAAGTCGGTGTGGTAA", "PBM binding z-score": 2.11},
      {"sequence": "TCTAGCAGGCCAGAGGTTCACTCAAGAGGTACGG", "PBM binding z-score": -0.232},
      {"sequence": "TCGAGTAGGTTCGGGGCATTCAGAATGGCGTCGA", "PBM binding z-score": -0.193},
      {"sequence": "TCTATTAGTTGATTAGGGCAACCTAAACAGCGGA", "PBM binding z-score": 1.73},
      {"sequence": "ATACCAAAGTGATCGTGAGGTCGTTGATACTAAC", "PBM binding z-score": 0.345}
    ]}
  ]
}
